Compounds without any hit were thinned out: in the full panel of roughly 79,000, 15% have a hit. The source made the active and inactive calls. Cut-off read from the data, not from the text of the source: active = growth inhibition above about 70%; inactive = the rest.
Key:
[1] = NCI Yeast Anticancer Drug Screen. Data for the wt1 strain (AID 149);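 note: 0% = growth of vehicle-treated wt1 cultures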; details: S. cerevisiae wt1 strain (SPY 50644) growth inhibition, active compounds read high
Summary of the method: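 wt1 strain grown with compound or vehicle; inhibition taken from the growth difference.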

[2] = NCI Yeast Anticancer Drug Screen. Data for the rad50EPP+ strain (AID 151);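 note: 0% = growth of vehicle-treated control cultures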; details: S. cerevisiae rad50 mutant strain, active compounds read high
Summary of the method: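 Strain rad50EPP+; compound exposure; % growth inhibition vs vehicle.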

[3] = NCI Yeast Anticancer Drug Screen. Data for the mgt1 strain (AID 153); details: S. cerevisiae mgt1 mutant growth inhibition, active compounds read high
Summary of the method: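 Read-out: yeast growth inhibition vs vehicle control. Strain mgt1, drawn from a panel altered in DNA damage repair or cell cycle control.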

[4] = NCI Yeast Anticancer Drug Screen. Data for the rad50 strain (AID 155);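 note: 0% = growth of vehicle-only cultures of the same strain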; details: S. cerevisiae rad50 strain growth inhibition, active compounds read high
Summary of the method: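 DNA repair mutant yeast, compound exposure, growth read-out; inhibition is taken relative to vehicle.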

[5] = NCI Yeast Anticancer Drug Screen. Data for the mec2-1 strain (AID 157); details: S. cerevisiae mec2-1 strain, active compounds read high
Summary of the method: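 Cells of the genetically defined mec2-1 yeast strain are incubated with test compound. Inhibition of growth is calculated against vehicle-treated controls.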

[6] = NCI Yeast Anticancer Drug Screen. Data for the rad14 strain (AID 159);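 note: 0% = growth of vehicle-treated control cultures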; details: S. cerevisiae rad14 strain growth inhibition, active compounds read high
Summary of the method: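 DNA repair-defective yeast, compound-exposed; % growth inhibition derived by comparison with vehicle-treated controls.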

[7] = NCI Yeast Anticancer Drug Screen. Data for the sgs1 mgt1 strain (AID 161);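 note: 0% = growth of cultures given vehicle only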; details: S. cerevisiae sgs1 mgt1 strain, active compounds read high
Summary of the method: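 Genetically altered yeast, compound exposure, growth inhibition relative to vehicle.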

[8] = NCI Yeast Anticancer Drug Screen. Data for the CLN2oe strain (AID 163);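 note: 0% = growth of vehicle-only control cultures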; details: S. cerevisiae CLN2oe strain, active compounds read high
Summary of the method: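 Strain altered in cell-cycle control, incubated with compound; growth compared to solvent-treated controls.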

[9] = NCI Yeast Anticancer Drug Screen. Data for the cln2 rad14 strain (AID 165);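 note: 0% = growth equal to vehicle treated cultures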; details: S. cerevisiae cln2 rad14 strain, active compounds read high
Summary of the method: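 The screen exposed genetically defined yeast (cln2 rad14) to test compounds and scored growth inhibition relative to vehicle-treated controls.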

[10] = NCI Yeast Anticancer Drug Screen. Data for the bub3 strain (AID 167); details: S. cerevisiae bub3 mutant strain, active compounds read high
Summary of the method: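 In this screen, a yeast mutant lacking normal mitotic checkpoint function is challenged with compound. Relative growth versus vehicle gives the inhibition value.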

[11] = NCI Yeast Anticancer Drug Screen. Data for the wt2 strain (AID 169);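 note: 0% = growth of vehicle-treated yeast cultures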; details: S. cerevisiae wt2 strain growth inhibition, active compounds read high
Summary of the method: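 Steps: yeast strain treated with compound; growth recorded; inhibition calculated relative to cultures given vehicle alone.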

[12] = NCI Yeast Anticancer Drug Screen. Data for the mlh1 strain (AID 171);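 note: 0% = growth of vehicle-treated control cultures of the same strain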; details: S. cerevisiae mlh1 strain growth inhibition, active compounds read high
Summary of the method: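 Yeast screen: mutant strain plus compound, growth scored against vehicle control wells.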

[13] = NCI Yeast Anticancer Drug Screen. Data for the sgs1 strain (AID 173);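 note: 0% = growth of vehicle-only control cultures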; details: S. cerevisiae sgs1 mutant, active compounds read high
Summary of the method: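 Inhibition of yeast growth served as the measure. The mutant strain was treated with each compound, and growth was normalised to cultures receiving vehicle alone.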

[14] = NCI Yeast Anticancer Drug Screen. Data for the mlh1 rad18 strain (AID 175); details: S. cerevisiae mlh1 rad18 strain growth inhibition, active compounds read high
Summary of the method: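 Compound-treated yeast growth, normalised to vehicle controls. Strain bears defined DNA repair mutations.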

[15] = NCI Yeast Anticancer Drug Screen. Data for the rad18 strain (AID 177); details: S. cerevisiae rad18 mutant growth inhibition, active compounds read high
Summary of the method: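 Inhibition values reflect reduced yeast growth compared with vehicle-treated controls, using a strain engineered with a DNA damage repair defect.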

[16] = at 5.0 µM (retest, dose inferred, filed as 0.5)
[17] = at 50.0 µM (retest, dose inferred, filed as 5.0)

Measured: growth inhibition

Cc1ccccc1NC(=O)c1c(C)oc2c1C(=O)c1ccccc1C2=O
inactive: [1]; at 1.2 µM -28% | [1]; at 3.7 µM -23% | [1]; at 11.0 µM -23% | [1]; at 33.0 µM -5% | [1]; at 100.0 µM 60% | [2]; at 1.2 µM -8% | [2]; at 3.7 µM -17% | [2]; at 11.0 µM 7% | [2]; at 33.0 µM 42% | [3]; at 1.2 µM -40% | [3]; at 3.7 µM -35% | [3]; at 11.0 µM -21% | [3]; at 33.0 µM 57% | [4]; at 1.2 µM -13% | [4]; at 3.7 µM -12% | [4]; [16] 6% | [4]; at 11.0 µM -1% | [4]; at 33.0 µM 7% | [4]; [17] 33% | [5]; at 1.2 µM -28% | [5]; at 3.7 µM -31% | [5]; [16] -10% | [5]; at 11.0 µM -24% | [5]; at 33.0 µM 19% | [5]; at 50.0 µM 50.5% | [6]; at 1.2 µM -45% | [6]; at 3.7 µM -28% | [6]; at 11.0 µM -26% | [6]; at 33.0 µM 12% | [7]; [16] -10% | [7]; [17] 3% | [8]; at 1.2 µM -13% | [8]; at 3.7 µM 19% | [8]; at 11.0 µM 9% | [8]; at 33.0 µM 39% | [9]; [16] 1% | [9]; [17] 51% | [9]; at 50.0 µM 53.1% | [10]; at 1.2 µM -57% | [10]; at 3.7 µM -36% | [10]; [16] 17% | [10]; at 11.0 µM -23% | [10]; at 33.0 µM 25% | [10]; at 50.0 µM 69.2% | [11]; at 1.2 µM -6% | [11]; at 3.7 µM -7% | [11]; at 11.0 µM 14% | [11]; at 33.0 µM 30% | [12]; at 1.2 µM -2% | [12]; at 3.7 µM -8% | [12]; at 11.0 µM -12% | [12]; at 33.0 µM -5% | [13]; at 1.2 µM -15% | [13]; at 3.7 µM -15% | [13]; at 11.0 µM -2% | [13]; at 33.0 µM 24% | [14]; [16] -2% | [15]; at 1.2 µM -23% | [15]; at 3.7 µM -24% | [15]; at 11.0 µM -17% | [15]; at 33.0 µM -8% | [15]; at 100.0 µM 55%
active: [2]; at 100.0 µM 82% | [3]; at 100.0 µM 93% | [4]; at 50.0 µM 82.2% | [4]; at 100.0 µM 86% | [5]; [17] 71% | [5]; at 100.0 µM 92% | [6]; at 100.0 µM 93% | [7]; at 50.0 µM 71% | [8]; at 100.0 µM 87% | [10]; [17] 94% | [10]; at 100.0 µM 85% | [11]; at 100.0 µM 87% | [12]; at 100.0 µM 85% | [13]; at 100.0 µM 83% | [14]; [17] 76% | [14]; at 50.0 µM 77%

CC(=O)N1C=Cc2c(c(C)c3c([nH]c4ccccc43)c2C)C1
inactive: [1]; at 1.2 µM -7% | [1]; at 3.7 µM 28% | [2]; at 1.2 µM 28% | [3]; at 1.2 µM 29% | [3]; at 3.7 µM 64% | [4]; at 1.2 µM 67% | [5]; at 1.2 µM -5% | [5]; at 3.7 µM 33% | [5]; [16] 12% | [7]; [16] 16% | [8]; at 1.2 µM 31% | [8]; at 3.7 µM 52% | [9]; [16] 24% | [10]; at 1.2 µM 16% | [10]; at 3.7 µM 52% | [10]; [16] 14% | [11]; at 1.2 µM 10% | [11]; at 3.7 µM 36% | [12]; at 1.2 µM 31% | [13]; at 1.2 µM -7% | [13]; at 3.7 µM 32% | [14]; [16] 44% | [15]; at 1.2 µM 23% | [15]; at 3.7 µM 44%
active: [1]; at 11.0 µM 82% | [1]; at 33.0 µM 90% | [1]; at 100.0 µM 92% | [2]; at 3.7 µM 74% | [2]; at 11.0 µM 94% | [2]; at 33.0 µM 97% | [2]; at 100.0 µM 96% | [3]; at 11.0 µM 91% | [3]; at 33.0 µM 96% | [3]; at 100.0 µM 95% | [4]; at 3.7 µM 91% | [4]; [16] 82% | [4]; at 11.0 µM 95% | [4]; at 33.0 µM 96% | [4]; [17] 91% | [4]; at 50.0 µM 87.2% | [4]; at 100.0 µM 95% | [5]; at 11.0 µM 81% | [5]; at 33.0 µM 91% | [5]; [17] 84% | [5]; at 50.0 µM 87.3% | [5]; at 100.0 µM 93% | [7]; [17] 91% | [7]; at 50.0 µM 88% | [8]; at 11.0 µM 91% | [8]; at 33.0 µM 95% | [8]; at 100.0 µM 95% | [9]; [17] 86% | [9]; at 50.0 µM 79.8% | [10]; at 11.0 µM 90% | [10]; at 33.0 µM 95% | [10]; [17] 86% | [10]; at 50.0 µM 85.3% | [10]; at 100.0 µM 96% | [11]; at 11.0 µM 81% | [11]; at 33.0 µM 90% | [11]; at 100.0 µM 92% | [12]; at 3.7 µM 71% | [12]; at 11.0 µM 90% | [12]; at 33.0 µM 96% | [12]; at 100.0 µM 95% | [13]; at 11.0 µM 86% | [13]; at 33.0 µM 95% | [13]; at 100.0 µM 95% | [14]; [17] 95% | [14]; at 50.0 µM 88.8% | [15]; at 11.0 µM 91% | [15]; at 33.0 µM 96% | [15]; at 100.0 µM 96%
